Results reported in PubChem BioAssay (Tox21).
Values joined by “and” are separate entries in the source; they are usually repeats but may differ in a detail not shown here. Identical values can stand only once. Records with an inconclusive call do not appear. A structure can be active in one record and inactive in another. Active and inactive are the calls of the source. Unless noted, calls come from the whole dose curve; as a rule, active = well fitted curve in the direction sought with a large enough effect in the repeat runs; inconclusive = weak or mixed curves; inactive = no such curve, though single readings can be large; an effect the other way counts as inactive or inconclusive.

Experiments:
[1] = A CellTox Green Cytotoxicity Assay to monitor cytotoxicity in HepG2 cells - 8 hour (AID 1224890); note: nearly all actives have a fitted effect of over 45% in size; note: potency is the fitted concentration of half-maximal effect
Procedure, shortened: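 Continuous culture of HepG2 cells with a membrane-impermeant DNA dye; rising fluorescence marks dead cells. Compound exposure lasted up to 40 h at 37 C, with reads every 8 h from 0 h.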

[2] = qHTS assay to identify small molecule antagonists of the estrogen receptor alpha (ER-alpha) signaling pathway using the BG1 cell line in the presence of 0.1 nM 17-beta-estradiol - cell viability counter screen (AID 1259241); note: nearly all actives have a fitted effect of over 40% in size; note: potency is the fitted concentration of half-maximal effect
Procedure, shortened: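 Viability in VM7Luc4E2 cells after 22 hr compound exposure under 0.1 nM 17beta-estradiol stimulation, by CellTiter-Fluor.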

[3] = qHTS assay to identify small molecule antagonists of the androgen receptor (AR) signaling pathway using the MDA cell line in the presence of 0.5 nM R1881 - cell viability counter screen (AID 1259242); note: nearly all actives have a fitted effect of over 45% in size; note: potency is the fitted concentration of half-maximal effect
Procedure, shortened: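 Fluorescence from CellTiter-Fluor, which reports protease activity of live cells, was read 30 min after reagent addition to MDA-kb2 cells that had been incubated 16 hr with compound and 0.5 nM R1881.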

[4] = qHTS assay to identify small molecule phospholipidosis (PLD) inducers (AID 1259344; active = well fitted curve in the direction sought with a large enough effect; an effect the other way counts as inactive or inconclusive; note: potency is the fitted concentration of half-maximal effect)
Procedure, shortened: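 HepG2 cells on collagen I, attached 4 h at 37 C, were co-treated with compound and LipidTOX Red dye for 24 h at 37 C, then fixed with paraformaldehyde plus Hoechst 33342 and imaged by high-content microscopy for phospholipid accumulation.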

[5] = qHTS assay to identify small molecule HDAC inhibitors (AID 1259364); note: nearly all actives have a fitted effect of over 45% in size; note: potency is the fitted concentration of half-maximal effect
Procedure, shortened: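 Endogenous HDAC class I/II activity was measured in wild-type HCT-116 cells by HDAC-Glo luminescence after 2 h compound treatment.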

[6] = qHTS assay to identify small molecule HDAC inhibitors - cell viability counter screen (AID 1259365); note: nearly all actives have a fitted effect of over 50% in size; note: potency is the fitted concentration of half-maximal effect
Procedure, shortened: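 Cytotoxicity was gauged in wild-type HCT-116 cells after a brief 2hr treatment with DMSO-dissolved compounds at 37C and 5% CO2, using CellTiter-Glo luminescence developed for 30min at room temperature.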

[7] = qHTS assay to identify small molecule agonists of the sonic hedgehog signaling (Shh) pathway - cell viability counter screen (AID 1259366); note: nearly all actives have a fitted effect of over 50% in size; note: potency is the fitted concentration of half-maximal effect
Procedure, shortened: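 Stable Gli1-Luc NIH/3T3 clone, 2,000 cells/well. Compound exposure 24hr at 37C. Read-out: CellTiter-Fluor fluorescence.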

[8] = qHTS assay to identify small molecule antagonists of the sonic hedgehog signaling (Shh) pathway - cell viability counter screen (AID 1259367); note: nearly all actives have a fitted effect of over 55% in size; note: potency is the fitted concentration of half-maximal effect
Procedure, shortened: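 NIH/3T3-derived Gli1-Luc reporter cells (2,000 per well) rested 4 hr at 37 C, then received DMSO compounds plus conditioned medium. After 23 hr of treatment, CellTiter-Fluor was added for 1 hr at 37C and fluorescence read.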

[9] = biological target: Androgen receptor (Homo sapiens) (UniProt P10275); test: qHTS assay to identify small molecule antagonists of the androgen receptor (AR) signaling pathway using the MDA cell line in the presence of 0.5 nM R1881 (AID 1259243); note: nearly all actives have a fitted effect of over 50% in size
Androgen receptor (Homo sapiens), sequence (P10275 whole entry, looked up): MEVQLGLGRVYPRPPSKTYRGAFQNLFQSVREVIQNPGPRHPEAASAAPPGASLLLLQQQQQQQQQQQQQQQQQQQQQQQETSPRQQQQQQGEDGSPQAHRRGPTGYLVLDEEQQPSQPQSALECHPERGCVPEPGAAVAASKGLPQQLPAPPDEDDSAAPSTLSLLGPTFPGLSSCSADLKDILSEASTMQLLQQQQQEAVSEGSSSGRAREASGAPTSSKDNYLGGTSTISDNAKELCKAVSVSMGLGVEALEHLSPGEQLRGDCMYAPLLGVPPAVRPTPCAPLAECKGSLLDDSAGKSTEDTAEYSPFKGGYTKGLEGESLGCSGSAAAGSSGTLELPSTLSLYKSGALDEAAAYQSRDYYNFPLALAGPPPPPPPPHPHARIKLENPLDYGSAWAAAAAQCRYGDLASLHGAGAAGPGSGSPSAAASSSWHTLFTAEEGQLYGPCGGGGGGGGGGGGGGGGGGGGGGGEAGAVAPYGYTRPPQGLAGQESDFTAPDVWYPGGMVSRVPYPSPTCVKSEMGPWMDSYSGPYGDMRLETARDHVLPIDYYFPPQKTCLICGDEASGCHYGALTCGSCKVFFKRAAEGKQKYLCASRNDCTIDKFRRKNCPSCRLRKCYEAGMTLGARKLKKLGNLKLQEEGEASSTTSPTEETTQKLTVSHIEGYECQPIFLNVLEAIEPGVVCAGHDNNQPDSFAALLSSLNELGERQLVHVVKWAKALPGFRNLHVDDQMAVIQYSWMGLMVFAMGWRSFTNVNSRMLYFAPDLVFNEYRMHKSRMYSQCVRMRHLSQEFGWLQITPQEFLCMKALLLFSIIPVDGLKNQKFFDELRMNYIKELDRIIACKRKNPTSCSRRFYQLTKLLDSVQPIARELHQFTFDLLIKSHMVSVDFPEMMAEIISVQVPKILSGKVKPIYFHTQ
Procedure, shortened: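 Inhibition of R1881 (0.5 nM final) induced reporter signal was measured in human MDA-kb2 cells; note the MMTV promoter also responds to GR. Exposure lasted 16 hr at 37C.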
% is set by controls: 0 for no effect and ±100 for the full control effect.

Cc1cn([C@H]2C=C[C@@H](CO)O2)c(=O)[nH]c1=O
inactive: Potency [1] | Potency [2] | Potency [3] | Potency [4] | Potency [5] | Potency [6] | Potency [7] | Potency [8]

CC12CCC(CC1)C(C)(C)O2
inactive: Potency [1] | Potency [2] | Potency [3] | Potency [4] | Potency [5] | Potency [6] | Potency [7] | Potency [8]

O=c1[nH]cnc2c1ncn2[C@H]1CC[C@@H](CO)O1
inactive: Potency [1] | Potency [2] | Potency [3] | Potency [4] | Potency [5] | Potency [6] | Potency [7] | Potency [8]

O=C1NS(=O)(=O)c2ccccc21
inactive: Potency [1] | Potency [2] | Potency [3] | Potency [4] | Potency [5] | Potency [6] | Potency [7] | Potency [8]

CN(N=O)C(=O)N[C@@H]1[C@@H](O)[C@H](O)[C@@H](CO)O[C@@H]1O
inactive: Potency [1] | Potency [2] | Potency [3] | Potency [4] | Potency [5] | Potency [6] | Potency [7] | Potency [8]

CC(C)NCC(O)c1ccc(O)c(O)c1 (stereo not given)
inactive: Potency [1] | Potency [2] | Potency [3] | Potency [4] | Potency [5] | Potency [6] | Potency [7] | Potency [8]

Nc1ccc(S(N)(=O)=O)cc1
inactive: Potency [1] | Potency [2] | Potency [3] | Potency [4] | Potency [5] | Potency [6] | Potency [7] | Potency [8]

CC(=O)CC(c1ccccc1)c1c(O)c2ccccc2oc1=O (stereo not given)
68.9 µM (active) and inactive: Potency [8]
inactive: Potency [1] | Potency [2] | Potency [3] | Potency [4] | Potency [5] | Potency [6] | Potency [7]

CCCc1cc(=O)[nH]c(=S)[nH]1
inactive: Potency [1] | Potency [2] | Potency [3] | Potency [4] | Potency [5] | Potency [6] | Potency [7] | Potency [8]

O=C(O)CC(O)C(=O)O (stereo not given)
inactive: Potency [1] | Potency [2] | Potency [3] | Potency [4] | Potency [5] | Potency [6] | Potency [7] | Potency [8]

Cc1ncc([N+](=O)[O-])n1CCO
inactive: Potency [1] | Potency [2] | Potency [3] | Potency [4] | Potency [5] | Potency [6] | Potency [7] | Potency [8]

CC1(C)O[C@@H]2C[C@H]3[C@@H]4CCC5=CC(=O)C=C[C@]5(C)[C@@]4(F)[C@@H](O)C[C@]3(C)[C@]2(C(=O)CO)O1
inactive: Potency [1] | Potency [2] | Potency [3] | Potency [4] | Potency [5] | Potency [6] | Potency [7] | Potency [8]

CC(C)C(=O)Nc1ccc([N+](=O)[O-])c(C(F)(F)F)c1
inactive: Potency [1] | Potency [2] | Potency [3] | Potency [4] | Potency [5] | Potency [6] | Potency [7] | Potency [8]

Nc1c(N=Nc2ccc(-c3ccc(N=Nc4cc(S(=O)(=O)O)c5ccccc5c4N)cc3)cc2)cc(S(=O)(=O)O)c2ccccc12
inactive: Potency [1] | Potency [4] | Potency [5] | Potency [6]
active: Potency [2] 12.2 µM | Potency [3] 27.3 µM | Potency [7] 17.2 µM | Potency [8] 15.3 µM

CC(O)(P(=O)(O)O)P(=O)(O)O
inactive: Potency [1] | Potency [2] | Potency [3] | Potency [4] | Potency [5] | Potency [6] | Potency [7] | Potency [8]

CN(C)C(=S)SC(=S)N(C)C
inactive: Potency [1] | Potency [4] | Potency [5] | Potency [6]
active: Potency [2] 2.5 µM and 5.45 µM and 3.76 µM | Potency [3] 2.5 µM and 1.72 µM and 3.35 µM | Potency [7] 3.14 µM and 545 nM and 2.11 µM

C=CCc1ccc(O)c(OC)c1
inactive: Potency [1] | Potency [2] | Potency [3] | Potency [4] | Potency [5] | Potency [6] | Potency [7] | Potency [8]

F[B-](F)(F)F
inactive: Potency [1] | Potency [2] | Potency [3] | Potency [5] | Potency [6] | Potency [7] | Potency [8]

CC1(C)S[C@@H]2[C@H](NC(=O)[C@H](N)c3ccccc3)C(=O)N2[C@H]1C(=O)O
inactive: Potency [1] | Potency [2] | Potency [3] | Potency [5] | Potency [6] | Potency [7]

CN[C@H]1CC[C@@H](c2ccc(Cl)c(Cl)c2)c2ccccc21
active: Potency [4] 2.82 µM
inactive: Potency [2] | Potency [5] | Potency [7] | Potency [8]

O=CC(=O)c1ccccc1
inactive: Potency [1] | Potency [2] | Potency [3] | Potency [5] | Potency [7]

Cc1ccc(S(=O)(=O)O)cc1
inactive: Potency [1] | Potency [2] | Potency [3] | Potency [5] | Potency [6] | Potency [7]

CC/C(=C(\c1ccccc1)c1ccc(OCCN(C)C)cc1)c1ccccc1
active: Potency [1] 55.3 µM and 54.9 µM and 49 µM | Potency [3] 61.1 µM [middle of 4 runs] | Potency [4] 11.2 µM
inactive: Potency [5] | Potency [6]

CC(=O)C(=O)O
inactive: Potency [1] | Potency [2] | Potency [3] | Potency [5] | Potency [6] | Potency [7] | Potency [8]

O=c1[nH]cc(F)c(=O)[nH]1
inactive: Potency [1] | Potency [3] | Potency [4] | Potency [5] | Potency [6] | Potency [7] | Potency [8]

CCCCC(CC)C(=O)O (stereo not given)
inactive: Potency [1] | Potency [2] | Potency [3] | Potency [5] | Potency [6] | Potency [7] | Potency [8]

NS(=O)(=O)O
inactive: Potency [1] | Potency [2] | Potency [3] | Potency [5] | Potency [6] | Potency [7] | Potency [8]

CCN(Cc1c(F)cccc1Cl)c1c([N+](=O)[O-])cc(C(F)(F)F)cc1[N+](=O)[O-]
inactive: Potency [1] | Potency [2] | Potency [3] | Potency [5] | Potency [6] | Potency [7]

CCCC[P+](CCCC)(CCCC)CCCC
inactive: Potency [1] | Potency [2] | Potency [3] | Potency [5] | Potency [6] | Potency [7]

Cc1ncc([N+](=O)[O-])n1C
inactive: Potency [1] | Potency [2] | Potency [3] | Potency [5] | Potency [6] | Potency [7]

Cc1cccc(C)c1
inactive: Potency [1] | Potency [2] | Potency [3] | Potency [5] | Potency [6] | Potency [7]

Nc1ccc([N+](=O)[O-])cc1O
active: Potency [2] 61.1 µM | Potency [7] 30.6 µM | Potency [8] 24.3 µM
inactive: Potency [1] | Potency [4] | Potency [6]

Cc1cc(=O)oc2cc(O)ccc12
inactive: Potency [1] | Potency [2] | Potency [3] | Potency [4] | Potency [5] | Potency [6] | Potency [8]

Nc1ccc2c(c1)CN1C(=O)c3ccccc3C1=N2
active: Potency [1] 10.4 µM | Potency [5] 0.326 µM | Potency [6] 11.6 µM
inactive: activity, negative = inhibition [9] 57.2% [at 19 µM]

COc1cccc(O)c1O
active: Potency [7] 63.5 µM
inactive: Potency [1] | Potency [3] | Potency [9] | Potency [5] | Potency [6]

COc1ccc(OC(F)(F)F)cc1CN[C@H]1CCCN[C@H]1c1ccccc1
active: Potency [3] 48.6 µM | Potency [7] 48.6 µM | Potency [8] 61.1 µM
inactive: Potency [5] | Potency [6]

O=C(Nc1ncc([N+](=O)[O-])s1)c1cccs1
inactive: Potency [1] | Potency [4] | Potency [7]
active: Potency [5] 0.422 µM

OC[C@H]1O[C@H](O[C@]2(CCl)O[C@H](CCl)[C@@H](O)[C@@H]2O)[C@H](O)[C@@H](O)[C@H]1Cl
inactive: Potency [1] | Potency [2] | Potency [3] | Potency [5] | Potency [6] | Potency [7]

Cn1c(=O)c2c(ncn2C)n(C)c1=O
inactive: Potency [1] | Potency [3] | Potency [4] | Potency [5] | Potency [6] | Potency [7]

NC1CCCCC1
inactive: Potency [1] | Potency [2] | Potency [3] | Potency [5] | Potency [6] | Potency [7] | Potency [8]

COc1ccc2cc(S(=O)(=O)N[C@H](CC(=O)N[C@H](Cc3ccc(CN4[C@H](C)CCC[C@@H]4C)cc3)C(=O)N(C)C(C)C)c3ccc4c(c3)OCO4)ccc2c1
inactive: Potency [5] | Potency [6]
active: Potency [2] 29 µM | Potency [3] 46 µM | Potency [7] 25.8 µM

C=C(C)C(=O)OCC(C)O (stereo not given)
inactive: Potency [1] | Potency [2] | Potency [3] | Potency [5] | Potency [6] | Potency [7]

NC(=O)n1c(O)c(C(=O)c2cccs2)c2cc(Cl)ccc21
active: Potency [2] 16.8 µM
inactive: Potency [1] | Potency [4] | Potency [5] | Potency [6]

Nc1ccc(O)c([N+](=O)[O-])c1
active: Potency [7] 43.3 µM
inactive: Potency [1] | Potency [4] | Potency [6]

CN1CCC[C@H]1c1cccnc1
inactive: Potency [1] | Potency [2] | Potency [3] | Potency [5] | Potency [6] | Potency [7] | Potency [8]

O=C(O)c1ccccc1
inactive: Potency [1] | Potency [2] | Potency [3] | Potency [5] | Potency [6] | Potency [7]
